FLuc counter: qHTS profiling assay for firefly luciferase inhibitor/activator using purifed enzyme and Km concentrations of substrates (counterscreen for miR-21 project); 6.9% of 360,000 active; purified FLuc, Km substrates, luminescence inhibition; Potency, µM (series often up to 57.5 µM), for the others: at the highest dose activity change, negative = inhibition, actives largely listed as inhibitors; Luciferin 4-monooxygenase (Photinus pyralis), P08659;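 also: plate controls were vehicle for no effect and reference inhibitor for full effect; nearly all actives have a fitted effect of over 55% in size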
Target sequence (P08659 whole entry, looked up): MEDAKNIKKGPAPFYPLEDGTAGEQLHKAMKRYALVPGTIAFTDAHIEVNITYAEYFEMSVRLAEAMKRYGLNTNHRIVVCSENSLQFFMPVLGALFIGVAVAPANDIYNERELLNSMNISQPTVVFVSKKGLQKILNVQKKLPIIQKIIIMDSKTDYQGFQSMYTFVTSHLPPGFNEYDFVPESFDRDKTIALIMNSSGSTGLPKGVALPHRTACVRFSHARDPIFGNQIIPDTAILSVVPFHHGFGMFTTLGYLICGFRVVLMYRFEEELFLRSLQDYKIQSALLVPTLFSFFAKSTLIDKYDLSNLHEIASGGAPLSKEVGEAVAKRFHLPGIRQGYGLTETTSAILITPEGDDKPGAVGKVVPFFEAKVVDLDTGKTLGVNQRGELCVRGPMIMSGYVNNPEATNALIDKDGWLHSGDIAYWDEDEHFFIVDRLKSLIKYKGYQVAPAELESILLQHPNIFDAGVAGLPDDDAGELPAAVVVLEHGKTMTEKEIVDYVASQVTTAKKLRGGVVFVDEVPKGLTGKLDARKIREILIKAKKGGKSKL
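Biochemical qHTS of compounds, final roughly 60 µM downward over six points, against 10 nM purified firefly luciferase using Km concentrations of substrates (10 uM D-luciferin, 10 uM ATP) in Tris acetate pH 7.5 buffer; luminescence output.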
NPC1 promoter act: qHTS Assay for NPC1 Promoter Activators; Potency, µM (top dose mostly 9.22 µM), for inactives: at the top dose activation, most hits filed as activators; 2.4% of 320,000 active; Huh7 NPC1 promoter luciferase reporter, 24 h; AID 485313, 2010; also: % of control where 0% means no effect; nearly all actives have a fitted effect of over 60% in size
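Cells: Huh7 expressing luciferase under the NPC1 promoter, 1500/well. Seeded 2 h, compound added, incubated 24 h at 37 °C. Luciferase reagent, 10 min ambient, then luminescence.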
SMN2 splice enh: qHTS Assay for Enhancers of SMN2 Splice Variant Expression | HEK293 SMN2-luciferase splicing reporter, luminescence, 30-36 h | Potency, µM (top dose mostly 46.1 µM), for the others: top-dose activity change, positive = activation, most hits filed as activators | 2.8% of 210,000 active; also: % of control where 0% means no effect; nearly all actives have a fitted effect of over 55% in size
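qHTS luciferase splicing reporter: luminescence rises when SMN2 exon 7 is included in transfected HEK293 cells. Compound exposure lasted 30-36 h at 37C, with 4.5 mM final sodium butyrate as control, followed by a ONE-Glo read.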
ELG1 repair inh: qHTS screen for small molecules that inhibit ELG1-dependent DNA repair in human embryonic kidney (HEK293T) cells expressing luciferase-tagged ELG1; 2.3% of 330,000 active; Potency, µM (series often up to 46.1 µM), without a hit: top-dose activity change, negative = inhibition, hits mostly inhibitors; HEK293T ELG1-luciferase reporter, luminescence, 16 h; DNA damage induced by 5-fluorouridine; AID 504467, 2011; also: % is scaled to controls: 0 for no effect and ±100 for the full control effect; nearly all actives have a fitted effect of over 55% in size
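Reporter activity after DNA damage by 5-fluorouridine is monitored. Compound-treated cells incubate 16 hr at 37 °C, then ONE-Glo is added for 30 min before luminescence reading.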
Rab9 promoter act: qHTS Assay for Rab9 Promoter Activators | Huh7 Rab9 promoter-luciferase reporter, luminescence, 24 h | Potency, µM (highest dose often 9.22 µM), for the others: at the highest dose activation, negative = inhibition, actives largely listed as activators | 2.8% of 320,000 active | AID 485297, 2010; also: % of control where 0% means no effect; nearly all actives have a fitted effect of over 60% in size
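Stable Rab9-luc Huh7, 1500 cells/well, 2 h settle; cmpd in DMSO, 24 h, 37 °C/5% CO2; luciferase reagent 10 min RT; luminescence.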
ELG1 genotoxic: qHTS screen for small molecules that induce genotoxicity in human embryonic kidney (HEK293T) cells expressing luciferase-tagged ELG1 | AID 504466, 2011 | HEK293T ELG1-luciferase reporter, luminescence, 16 h | Potency, µM (series often up to 46 µM), without a hit: at the highest dose activity change, positive = activation, hits mostly activators | 1.3% of 330,000 active; also: % of control where 0% means no effect; nearly all actives have a fitted effect of over 60% in size
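After overnight (16 hr) compound treatment at 37 °C, ELG1-luciferase HEK293T cells were lysed with ONE-Glo; luminescence quantified 30 min later at room temperature.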
Starred values were filed as active, the others as inactive; ? = inconclusive; / = no result given; [ ] = another dose, or the depositor's remark. A selection: hits, their analogues and other compounds. The true share with any hit is near 9.2%. Calls follow the shape of the dose curve; as a rule, active = well fitted curve in the direction sought with a large enough effect; inconclusive = small, poorly fitted or top-dose-only effect, or another doubt; inactive = no such curve, though single readings can be large; an effect the other way counts as inactive or inconclusive. Potency is read from the fitted curve at half-maximal effect.

SMILES	FLuc counter	NPC1 promoter act	SMN2 splice enh	ELG1 repair inh	Rab9 promoter act	ELG1 genotoxic
COc1ccc(CN(C)C(=O)CCCNC(=O)c2ccc(Cl)cc2)cc1	1%	1%	/	-3%	-1%	-1%
COc1ccc(NC2=Nc3cccc4cccc2c34)cc1	13µM*	-2%	-11%[1.84 µM]	?	-2%	11%
CCN(CC)c1ccc(/C=C(/C#N)C(=O)NC(C)C)o1	?	8%	25%	?	27%	19%
CSc1ccc(S(=O)(=O)Nc2ccc3c(c2)NC(=O)CC3)cc1	-4%	-8%	-58%	8.2µM*	-8%	-7%
O=C(Nc1cccc(NC(=O)c2cccs2)c1)c1cccnc1	?	-1%	3%	?	-1%	-7%
CC(/C=C1\SC(=Nc2cccnc2)NC1=O)=C\c1ccccc1	?	-26%	/	-18%	-15%	-7%
O=C(NCCc1ccc(F)cc1)c1cccs1	12µM*	2.8µM*	16µM*	?	2.5µM*	?
CCN(CC)c1ccc2cc(NC(=O)CCC(=O)O)c(=O)oc2c1	6.7µM*	-23%	-55%	0%	-28%	-12%
Cc1cc(C)cc(NC(=O)CN(C)S(=O)(=O)c2ccc3c(c2)CCC(=O)N3)c1	0%	/	-7%	/	/	/
O=C(CCCc1ccccc1)NCCC1=CCCCC1	24µM*	-4%	-6%	-3%	4%	1%
N#C/C(=C\c1ccc(OCc2ccc(F)cc2)cc1)C(=O)Nc1cccc(C(=O)O)c1	?	6%	/	?	16%	?
O=C(CNC(=O)c1cccs1)c1ccc(Br)cc1	9.5µM*	0.79µM*	/	?	0.45µM*	?
Cc1c(C(=O)NC(C)c2ccncc2)oc2ccccc12 (stereo not given)	-1%	-1%	-21%	10%	0%	-1%
CC(=O)Nc1nc2c(s1)CCc1ccccc1-2	?	14%	/	?	3%	0%[9.26 µM]
Oc1c(Br)cc2oc3c(c2c1CNCc1ccccc1)CCCC3	1%	-1%	-3%	-20%	13%	-5%
COc1ccc2nc(/N=C/c3c(C)[nH]n(-c4ccc(C)cc4C)c3=O)sc2c1	27µM*	0%	18%	?	17%	9%
COc1ccc(C(=O)Nc2cccc(/C(C)=N/NC(=O)c3ccc([N+](=O)[O-])c(C)c3)c2)cc1OC	?	1%	12%	?	-3%	-12%
COc1ccc(Cl)cc1NC(=O)c1cc(-c2cc(C)ccc2O)n[nH]1	-14%	-2%	/	-11%	-4%	-3%
CCOC(=O)CC1(NC(=O)C2CCC(=O)N(Cc3ccccc3OC)C2)CCCCC1 (stereo not given)	-1%	11%	/	?	-2%	10%
Cc1cccn2cc(CNc3ccccc3)nc12	?	?	22µM*	?	?	21µM*
CN=c1scc(-c2ccc(Br)cc2)n1C	-17%	1%	-5%	-2%	-5%	1%
Cc1ccc(S(=O)(=O)C2(C(=O)Nc3ccc(Cl)c(C(F)(F)F)c3)CC2)cc1	-4%	/	-24%	/	/	/
COc1ccc(-n2ncc(C(=O)N3CCN(c4ccc(F)cc4)CC3)c2C)cc1	-4%	-1%	/	21µM*	-14%	-7%
c1ccc(NC2=Nc3cccc4cccc2c34)cc1	15µM*	1%	-44%	?	-2%	14%
Cc1csc(NC(=O)c2cccc(S(=O)(=O)N3CCN(C)CC3)c2)n1	-5%	-2%	2%	?	-3%	-5%
SMILES	FLuc counter	NPC1 promoter act	SMN2 splice enh	ELG1 repair inh	Rab9 promoter act	ELG1 genotoxic
COc1cc2c(C#N)c(N3CCCC3)nc(N)c2c(N)n1	17µM*	-1%	/	12%	-1%	11%
Cc1ccnc(NC(=O)c2cccc(NC(=O)CC3SC(N4CCCCC4)=NC3=O)c2)c1 (stereo not given)	12µM*	4%	/	?	17%	3%
Clc1ccccc1-c1nc2ccccc2[nH]1	8.5µM*	2.8µM*	/	?	2µM*	?
N#Cc1c(N)nc(N2CCCC2)c(C#N)c1-c1ccc(Cl)cc1	0%	1%	8%	?	-3%	3%
COCC(=O)N1CCC2(CCCN(Cc3ccc(C#N)cc3)C2)CC1	/	/	-8%	/	/	/
Cc1cc2c(cc1C)NC1=C(N2)OC(c2cccc(O)c2)C1=O (stereo not given)	?	-1%	/	-16%	-3%	6%
CN(C)C(=O)CSc1ncccc1-c1nc2ccccc2[nH]1	?	9%	/	14%	9%	0%
COc1cc(C(=O)NCCNc2nc3cc(C)ccc3cc2C#N)cc(OC)c1OC	0%	-2%	/	?	-3%	-4%
Cc1ccc(CSc2nnc([C@@H](N)C(C)C)o2)cc1	0%	/	-7%	/	/	/
O=c1[nH]c(CSc2ccccn2)nc2ccccc12	13µM*	2.5µM*	11µM*	?	2.8µM*	?
O=C(Nc1cccc(O)c1)c1cc(-c2ccc3c(c2)OCO3)on1	0.15µM*	?	/	?	?	?
COc1ccc(/C=N/NC(=O)c2ccc(C)cc2)cc1CN1CCN(c2ccc(F)cc2)CC1	-2%	2%	-4%	?	-5%	1%
CCCCn1c(N)c(N(CCC(C)C)C(=O)COC(=O)/C=C/c2ccc(F)cc2)c(=O)[nH]c1=O	/	/	/	-15%	/	19%
COc1ccc2[nH]c3c(=O)n(CCCCC(=O)NCCC(C)C)c(=S)[nH]c3c2c1	-1%	-4%	2%	0%	-7%	0%
Cc1nc(NC(=O)CSc2nnnn2C)sc1C	?	?	11µM*	?	?	?
CC(=O)c1sc(NC(=O)c2cccs2)nc1C	9.5µM*	29%	/	?	?	14%
CC(C)(C)c1ccc(/C=N/OCC(=O)NCc2ccc(F)cc2)cc1	30µM*	-1%	-12%	?	0%	-3%
CCOC(=O)Cc1c(C)nc2c(-c3ccc(Cl)cc3)cnn2c1C	27µM*	1%	-6%	8%	-1%	5%
CC(=O)Nc1ccc(NC(=O)c2cc(-c3ccc4c(c3)OCCO4)on2)cc1	0.34µM*	/	/	/	/	/
